This passage reports Euclidean distance results from the supplement of paper PMC10127200.

Common to all, as to assay: Euclidean distance of Cell Painting phenotypic profile (signed KS, 77 features) to DMSO centroid (dimensionless distance); 5 or 10 uM (library dependent); higher = stronger phenotypic change vs DMSO (phenoactivity)
What all share (settings): 48 h

The test system of assay [1] is 786-O. A digest of the protocol:
(§1)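 Library compounds were applied at 10 or 5 uM, depending on the library, with 0.1% DMSO final, for 48 h to five cancer lines and a healthy fibroblast line. After staining, cells were imaged confocally at 20X across 9 fields per well, and Harmony extracted 77 features, each scored as a signed Kolmogorov-Smirnov statistic against vehicle wells on the same plate. Phenoactivity is the Euclidean distance between each profile and the median vehicle profile, with profiles first plate-position corrected, correlation-weighted and averaged over replicates at the top dose.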

Assay [2] deals with A549. An outline of the steps: as §1
Assay [3] has as its system FB. An outline of the steps:
as §1

Assay [4] has as its system HEPG2. An outline of the steps: as §1
The test system of assay [5] is OVCAR4. A digest of the protocol:
as §1

Structures can show the parent of a compound that is named as a salt.

With `Cc1nnc(C(=O)NC(C)(C)c2nc(C(=O)NCc3ccc(F)cc3)c(O)c(=O)n2C)o1` [Raltegravir potassium], the Euclidean distance came out at 1.12 in assay [1]; 0.895 in assay [2]; 1.33 in assay [3]; 0.632 in assay [4]; 1.04 in assay [5].
Taken in the same sequence, the figures for `CC1=C(/C=C/C(C)=C/C=C/C(C)=C/C(=O)O)C(C)(C)CCC1` [Tretinoin] were 1.24, 1.29, 2.68, 1.21 and 1.18.
As to `CCCNC(C)C(=O)Nc1c(C)csc1C(=O)OC` (stereo not given) [Articaine HCl], the Euclidean distance in assay [1] amounted to 1.24; in assay [2] it was 0.941; in assay [3] it was 0.813; in assay [4], 0.87; in assay [5], 1.06.
On the same counts, the results for `N[C@H]1C(O)O[C@H](CO)[C@@H](O)[C@@H]1O` (stereo not given in full) [Glucosamine] are 0.508, 0.407, 0.896, 1.07 and 1.28.
Taken in the same sequence, the figures for `C[C@@H]1CN(c2c(F)c(N)c3c(=O)c(C(=O)O)cn(C4CC4)c3c2F)C[C@H](C)N1` [Sparfloxacin] were 0.878, 1.28, 0.552, 0.632 and 1.26.
With `C[C@H](CCC(=O)O)[C@H]1CC[C@H]2[C@@H]3[C@@H](O)C[C@@H]4C[C@H](O)CC[C@]4(C)[C@H]3CC[C@]12C` [Ursodiol], the Euclidean distance in assay [1] was determined as 1.16; in assay [2] it was 0.853; in assay [3] it was 1.04; in assay [4], 0.517; in assay [5], 0.943.
On the same counts, the results for `CN1CCC[C@@H]1Cc1c[nH]c2ccc(CCS(=O)(=O)c3ccccc3)cc12` [Eletriptan HBr] are 0.938, 0.828, 1.17, 0.778 and 1.33.
Taken in the same sequence, the figures for `COc1ccc([C@@H]2Sc3ccccc3N(CCN(C)C)C(=O)[C@@H]2OC(C)=O)cc1` [Diltiazem HCl] were 0.663, 1.04, 0.788, 0.773 and 0.53.
Taken in the same sequence, the figures for `C(=C\c1ccccc1)/CN1CCN(C(c2ccccc2)c2ccccc2)CC1` [Cinnarizine] were 0.758, 1.16, 1.01, 0.713 and 1.63.
For `Nc1ccc(S(=O)(=O)Nc2ccccn2)cc1` [Sulfapyridine], the Euclidean distance amounted to 0.73 in assay [1]; 1.12 in assay [2]; 0.894 in assay [3]; 0.884 in assay [4]; 1.27 in assay [5].
On the same counts, the results for `CC[C@H](C)[C@H](N)C1=N[C@H](C(=O)N[C@@H](CC(C)C)C(=O)N[C@H](CCC(=O)O)C(=O)N[C@H](C(=O)N[C@H]2CCCCNC(=O)[C@H](CC(N)=O)NC(=O)[C@@H](CC(=O)O)NC(=O)[C@H](Cc3cnc[nH]3)NC(=O)[C@@H](Cc3ccccc3)NC(=O)[C@H]([C@@H](C)CC)NC(=O)[C@@H](CCCN)NC2=O)[C@@H](C)CC)CS1` [Bacitracin] are 1.65, 1.13, 0.901, 0.726 and 1.22.
Taken in the same sequence, the figures for `O=C(NCCN1CCOCC1)c1ccc(Cl)cc1` were 1.01, 1.34, 0.812, 0.538 and 1.07.
Taken in the same sequence, the figures for `O=C(O)c1cc(O)c2c(c1)[C@H]([C@H]1c3cc(C(=O)O)cc(O)c3C(=O)c3c(O[C@@H]4O[C@H](CO)[C@@H](O)[C@H](O)[C@H]4O)cccc31)c1cccc(O[C@@H]3O[C@H](CO)[C@@H](O)[C@H](O)[C@H]3O)c1C2=O` [Sennoside A] were 0.91, 0.674, 1.07, 0.438 and 1.12.
In the case of `Cn1ccnc1S` [Methimazole], the Euclidean distance in assay [1] was determined as 1.71; in assay [2] it was 1.61; in assay [3], 2.81; in assay [4], 1.08; in assay [5], 2.25.
Taken in the same sequence, the figures for `COc1ccc2[nH]c([S@@+]([O-])Cc3ncc(C)c(OC)c3C)nc2c1` [Esomeprazole sodium] were 0.925, 0.792, 0.681, 1.32 and 0.926.
Taken in the same sequence, the figures for `OCCOCCN1CCN(C2=Nc3ccccc3Sc3ccccc32)CC1` [Quetiapine] were 0.8, 0.671, 0.864, 1.02 and 0.901.
As to `Cc1ccsc1C(=CCCN1CCC[C@@H](C(=O)O)C1)c1sccc1C` [Tiagabine], the Euclidean distance came out at 0.676 in assay [1]; 0.377 in assay [2]; 0.779 in assay [3]; 0.574 in assay [4]; 1.14 in assay [5].
As to `CCn1cc(C(=O)O)c(=O)c2cnc(N3CCNCC3)nc21` [Pipemidic acid], the Euclidean distance in assay [1] worked out at 1.47; in assay [2], 0.855; in assay [3], 1.02; in assay [4] it was 0.639; in assay [5] it was 1.13.
For `CNC(=O)c1ccc(Nc2ncc(C(F)(F)F)c(NCc3nccnc3N(C)S(C)(=O)=O)n2)cc1`, the Euclidean distance in assay [1] is 1.58; in assay [2] it was 1.6; in assay [3], 2.06; in assay [4], 0.842; in assay [5], 1.85.
